Results: PubChem BioAssay (EPA / NIEHS)
Values joined by “and” are separate entries in the source; they are usually repeats but may differ in a detail not shown here. Identical values can stand only once. Results filed as inconclusive are left out. Some structures have more than one record in an assay (separate samples or runs), and their calls can disagree. Active and inactive are the calls of the source. How the source made its calls, unless noted: active means hit-call score of the fitted dose curve at least 0.9, where 1 is the maximum; inactive means score below 0.9.

Columns and labels:
[1] = TOX21_p53_BLA_p2_viability: Viability Assessment in the Tox21 HCT-116 p53 Agonism Beta-lactamase Assay, Phase 2 (AID 2283591; active means hit-call score of the fitted dose curve at least 0.9, where 1 is the maximum;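 further: compound exposure lasted 16 h at 37 °C; actives lower the ATP signal meaning cytotoxicity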)
How it was run: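 HCT-116 p53-bla cells (4000/well) rested 5 h at 37C, then received compounds in DMSO (217-fold dilution) for 16 h at 37C, 5% CO2. After the CCF4 read, CellTiter-Glo was added; ATP luminescence was read after 30 min at room temperature.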

[2] = biological target: Cellular tumor antigen p53 (Homo sapiens) (UniProt P04637); assay: TOX21_p53_BLA_p2_ratio: Tox21 HCT-116 p53 Agonism Beta-lactamase Assay, Ratio, Phase 2 (AID 2283592; active means hit-call score of the fitted dose curve at least 0.9, where 1 is the maximum)
How it was run: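 HCT116 p53-bla; 4000 cells/well; 5 h pre-incubation; cpd in DMSO, 217-fold dilution; 16 h 37C/5% CO2; CCF4-AM 2 h RT; Ex 405, Em 460/530 ratio; DMSO = baseline; positive fitting direction.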

[3] = TOX21_p53_BLA_p3_viability: Viability Assessment in the Tox21 HCT-116 p53 Agonism Beta-lactamase Assay, Phase 3 (AID 2283593; active means hit-call score of the fitted dose curve at least 0.9, where 1 is the maximum;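 further: cells exposed to compound for 16 h before reading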)
How it was run: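 HCT-116 cells (4000/well) rested 5 h at 37C, then got DMSO compounds by pin tool (217-fold dilution) for 16 h at 37C, 5% CO2. After the bla read, CellTiter-Glo was added and luminescence read at 30 min, room temperature.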

[4] = biological target: Cellular tumor antigen p53 (Homo sapiens) (UniProt P04637); assay: TOX21_p53_BLA_p3_ratio: Tox21 HCT-116 p53 Agonism Beta-lactamase Assay, Ratio, Phase 3 (AID 2283596; active means hit-call score of the fitted dose curve at least 0.9, where 1 is the maximum)
How it was run: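 HCT116 p53-bla cells (4000/well) given compound in DMSO (217-fold dilution) after 5 h, incubated 16 h at 37C. CCF4-AM substrate 2 h at room temperature; 460/530 nm emission ratio, gain fitted against DMSO.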

[5] = biological target: Cellular tumor antigen p53 (Homo sapiens) (UniProt P04637); assay: TOX21_p53_BLA_p5_ratio: Tox21 HCT-116 p53 Agonism Beta-lactamase Assay, Ratio, Phase 5 (AID 2283599; active means hit-call score of the fitted dose curve at least 0.9, where 1 is the maximum)
How it was run: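 HCT-116 cells carrying a p53-inducible beta-lactamase reporter were seeded at 4000 cells/well and dosed after 5 h with compound in DMSO (217-fold dilution). After 16 h at 37C, CCF4-AM substrate was added for 2 h, and the 460/530 nm emission ratio was scored as gain-of-signal versus DMSO.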

[6] = TOX21_p53_BLA_p5_viability: Viability Assessment in the Tox21 HCT-116 p53 Agonism Beta-lactamase Assay, Phase 5 (AID 2283600; active means hit-call score of the fitted dose curve at least 0.9, where 1 is the maximum)
How it was run: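 4000 cells/well; 5 h pre-incubation; DMSO compounds pin-transferred, 217-fold dilution; 16 h, 37C/5% CO2; CCF4-AM 2 h RT; CellTiter-Glo 30 min RT; luminescence.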

[7] = CCTE_Shafer_MEA_dev_firing_rate_mean: CCTE's Neural Network Formation Assay for Mean Firing Rate, Shafer Lab (AID 2284031)
How it was run: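 Primary rat cortical neurons on 48-well, 16-electrode MEAs (PEI-coated, laminin at plating), exposed from day 0 with compound renewed at DIV 5 and 9. Spikes recorded DIV 5, 7, 9, 12; well-mean firing rate collapsed to trapezoidal AUC, loss-of-signal vs DMSO.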

[8] = CCTE_Shafer_MEA_dev_per_burst_spike_percent: CCTE's Neural Network Formation Assay for Percent of Spikes in a Burst, Shafer Lab (AID 2284032);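 on AC50: fitted as a decrease in burst spike percentage below DMSO baseline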
How it was run: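 Rat primary cortical neurons on 16-electrode MEA wells, dosed from plating day 0 for 12 days with renewal on DIV 5 and 9; spikes-in-bursts percentage averaged over bursting electrodes, collapsed as AUC across days 5, 7, 9, 12; loss direction versus DMSO.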

[9] = CCTE_Shafer_MEA_dev_active_electrodes_number: CCTE's Neural Network Formation Assay for Number of Active Electrodes, Shafer Lab (AID 2284040; active means hit-call score of the fitted dose curve at least 0.9, where 1 is the maximum;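 further: potency for loss of active electrodes versus DMSO so lower counts are hits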)
How it was run: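 Rat cortical primary cultures, 1.5 x 10^5 cells/well, PEI-coated MEA, laminin drop. Continuous exposure DIV 0–12; full media/compound change DIV 5, 9. Readout: electrodes with mean firing ≥5 spikes/min; AUC across days; loss vs DMSO.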

[10] = CCTE_Shafer_MEA_dev_burst_rate: CCTE's Neural Network Formation Assay for Burst Rate, Shafer Lab (AID 2284042)
How it was run: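 Rat primary cortical cultures on PEI/laminin MEA; compound from plating, re-dosed at DIV 5, 9 media change. Single-electrode bursts/recording length, well mean of active electrodes; AUC over DIV 5–12 recordings; loss-of-signal vs DMSO.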

[11] = CCTE_Shafer_MEA_dev_per_burst_interspike_interval: CCTE's Neural Network Formation Assay for Burst Interspike Interval, Shafer Lab (AID 2284044);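 further: mean spike spacing inside bursts as AUC over recordings on days 5 7 9 12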
How it was run: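 Neurons from rat cortex plated onto PEI-coated MEA wells with laminin […] at 1.5 x 10^5 cells/well, then treated from day 0. Media and compound fully replaced on DIV 5 and 9. Extracellular spontaneous firing recorded four times; interspike interval per burst summarised as AUC.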

[12] = CCTE_Shafer_MEA_dev_burst_duration_mean: CCTE's Neural Network Formation Assay for Mean Burst Duration, Shafer Lab (AID 2284045)
How it was run: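 Primary rat cortical neurons on PEI-coated 16-electrode MEA wells, exposed from plating through day 12 with compound renewed at DIV 5 and 9; spontaneous activity recorded days 5, 7, 9, 12. Well-mean burst duration collapsed as trapezoidal AUC, fitted for loss versus DMSO.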

[13] = CCTE_Shafer_MEA_dev_interburst_interval_mean: CCTE's Neural Network Formation Assay for Mean Interburst Interval, Shafer Lab (AID 2284046);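 further: well-mean interburst interval of bursting electrodes as AUC over four recording days; curve fitted for decrease in interburst interval relative to DMSO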
How it was run: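 Rat cortical neurons, 1.5 x 10^5 cells/well, 48-well MEA; compound from day 0 through DIV 12, media and treatment renewed DIV 5/9. Recordings DIV 5, 7, 9, 12; well-mean interburst interval → trapezoidal AUC, loss direction vs DMSO.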

[14] = CCTE_Shafer_MEA_dev_inter_network_spike_interval_mean: CCTE's Neural Network Formation Assay for Mean Inter-network Spike Interval, Shafer Lab (AID 2284047)
How it was run: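 Primary rat cortical neurons on PEI-coated 48-well MEAs (16 electrodes/well) were exposed from plating day 0 to DIV 12, with dosing renewed at DIV 5 and 9. Recordings at DIV 5, 7, 9, 12 were collapsed by trapezoidal AUC, loss-of-signal fit vs DMSO.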

[15] = CCTE_Shafer_MEA_dev_network_spike_number: CCTE's Neural Network Formation Assay for Number of Network Spikes, Shafer Lab (AID 2284048);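 further: synchronized bursts across electrodes counted on days 5 7 9 12 and integrated as AUC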
How it was run: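 Primary rat cortical neurons were seeded at 1.5 x 10^5 cells/well on PEI-coated 16-electrode MEA wells with laminin, exposed from plating day 0, compound renewed at DIV 5 and 9. Network spikes were recorded on days 5, 7, 9, 12 and summarized as trapezoidal AUC versus DMSO.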

[16] = CCTE_Shafer_MEA_dev_spike_duration_mean: CCTE's Neural Network Formation Assay for Mean Spike Duration, Shafer Lab (AID 2284051);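 further: mean network spike duration pooled as area under curve over DIV 5 to 12 recordings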;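 on AC50: potency for a decrease in mean network spike duration versus DMSO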
How it was run: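 Rat cortical primary cultures, 48-well MEA (16 electrodes/well); compound from plating, renewed DIV 5, 9. Network spike duration (AxIS adaptive detector) recorded DIV 5/7/9/12, combined as trapezoidal AUC; loss direction vs DMSO.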

[17] = CCTE_Shafer_MEA_dev_network_spike_duration_std: CCTE's Neural Network Formation Assay for Standard Deviation of Network Spike Duration, Shafer Lab (AID 2284052);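 further: area under curve of spike duration SD across recording days 5 to 12; hits are decreases in network spike duration SD versus DMSO vehicle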
How it was run: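 Rat cortical cultures, 1.5 x 10^5 cells/well, exposed continuously from plating to DIV 12 with media/compound renewal at DIV 5, 9. Spontaneous activity recorded DIV 5/7/9/12, AxIS adaptive spike detector; AUC across days; negative direction vs DMSO.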

[18] = CCTE_Shafer_MEA_dev_per_network_spike_spike_number_mean: CCTE's Neural Network Formation Assay for Mean Number of Spikes in a Network Spike, Shafer Lab (AID 2284053);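 further: fitted as decrease in spikes per network spike relative to DMSO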
How it was run: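 Rat cortical primary cultures on 48-well MEA; compound from day 0, re-dosed with full media change DIV 5, 9. Recorded DIV 5, 7, 9, 12; spikes in 0.05 s window at network-spike peak ÷ total network spikes; AUC; loss vs DMSO.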

[19] = CCTE_Shafer_MEA_dev_per_network_spike_spike_percent: CCTE's Neural Network Formation Assay for Percent of Spikes in a Network Spike, Shafer Lab (AID 2284054)
How it was run: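 Primary rat cortical neurons on 16-electrode MEA wells (PEI-coated, laminin at plating), exposed from day 0 with renewal at DIV 5 and 9; spikes within 0.05 s of network-spike peaks over total spikes, AUC across days 5, 7, 9, 12.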

[20] = CCTE_Shafer_MEA_dev_LDH: CCTE's Lactate Dehydrogenase Assay for Cytotoxicity in the Neural Network Formation Assay, Shafer Lab (AID 2284068; active means hit-call score of the fitted dose curve at least 0.9, where 1 is the maximum;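 further: exposure for twelve days from plating with re-dosing on DIV 5 and 9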)
How it was run: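 Rat cortical primary neurons, MEA culture; dosing day 0–12, full medium plus compound exchange DIV 5, 9. Read-out: LDH enzyme activity, spectrophotometric. DMSO = negative control/baseline; signal loss → cytotoxicity.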

[21] = UKN5_HCS_SBAD2_neurite_outgrowth: University of Konstanz (UKN) Leist Lab Neurite Outgrowth Assay in human iPSC-derived immature Dorsal Root Ganglia Neurons (UKN5) (AID 2284070); conditions: actives raise or lower the signal
How it was run: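 Human iPSC-derived immature DRG neurons (SBAD2) on Matrigel with CHIR99021 (1.5 uM), SU5402 (5 uM), DAPT (5 uM); compounds added 1 h post-seeding for 24 h. Calcein-AM neurite area imaged; bidirectional fit vs DMSO.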

[22] = CCTE_Shafer_MEA_dev_AB: CCTE's Alamar Blue Assay for Cytotoxicity in the Neural Network Formation Assay, Shafer Lab (AID 2284083; active means hit-call score of the fitted dose curve at least 0.9, where 1 is the maximum;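 further: resazurin reduction fluorescence as viability of cultured neurons; twelve days of exposure from plating with re-dosing on DIV 5 and 9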)
How it was run: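 Rat cortical primary cultures, 1.5 x 10^5 cells/well on MEA; continuous compound exposure over 12 days of network development, re-dosed with full medium change DIV 5 and 9. Alamar Blue fluorescence; loss of signal = cytotoxicity vs DMSO baseline.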

[23] = CCTE_Shafer_MEA_dev_mutual_information_norm: CCTE's Neural Network Formation Assay for Mutual Information Normalization, Shafer Lab (AID 2284091);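 further: mutual information between electrodes summarised as area under curve across four recording days; potency is for a decrease in mutual information relative to DMSO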
How it was run: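 Rat cortical cultures, 48-well MEA, continuous exposure DIV 0–12 with full media/compound change DIV 5 and 9. Readout: inter-electrode mutual information, AxIS adaptive spike detection; AUC across DIV 5/7/9/12 recordings; DMSO baseline, negative fitting direction.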

[24] = CCTE_Shafer_MEA_dev_correlation_coefficient_mean: CCTE's Neural Network Formation Assay for Mean Correlation Coefficient, Shafer Lab (AID 2284093);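 further: well mean pairwise spike train correlation integrated as AUC over recording days 5 to 12; potency fitted for loss of correlation relative to DMSO vehicle wells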
How it was run: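 Rat cortical cultures, 1.5 x 10^5 cells/well, dosed from day 0 for 12 days. Spontaneous spikes recorded DIV 5/7/9/12; electrode-pair correlation coefficients averaged, AUC taken. Fit in loss direction vs DMSO.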

[25] = UKN2_HCS_IMR90_neural_migration: University of Konstanz (UKN) Leist Lab Neural Crest Cell Migration Assay in human induced IMR90 Pluripotent Stem Cells (UKN2) (AID 2284204); conditions: actives raise or lower the signal
How it was run: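 iPSC-derived IMR90 neural crest cells on PLO/laminin/fibronectin were seeded around silicone stoppers; after stopper removal, migration in N2-S medium with EGF and FGF ran 24 h before 24 h chemical exposure. Calcein-AM/Hoechst high-content imaging; bidirectional fit versus DMSO.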

Measured: AC50

Cellular tumor antigen p53 (Homo sapiens), sequence (P04637 whole entry, looked up): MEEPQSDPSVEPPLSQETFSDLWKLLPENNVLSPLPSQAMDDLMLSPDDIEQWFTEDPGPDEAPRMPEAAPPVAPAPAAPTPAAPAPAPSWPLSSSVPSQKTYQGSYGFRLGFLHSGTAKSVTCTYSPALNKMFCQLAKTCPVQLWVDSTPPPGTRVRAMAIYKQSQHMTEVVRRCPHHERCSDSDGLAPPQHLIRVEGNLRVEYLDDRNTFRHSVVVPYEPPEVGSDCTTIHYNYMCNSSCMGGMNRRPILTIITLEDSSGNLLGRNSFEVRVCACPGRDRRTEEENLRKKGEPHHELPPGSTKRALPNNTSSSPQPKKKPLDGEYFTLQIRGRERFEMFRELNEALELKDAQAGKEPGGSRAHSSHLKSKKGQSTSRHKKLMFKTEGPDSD

Brc1ccc(Oc2ccc(Br)cc2Br)c(Br)c1
active: [8] 14.2 µM | [9] 19.8 nM and 10 µM | [16] 15 µM | [18] 25.4 nM and 4 µM | [19] 15.1 µM | [20] 12.3 µM | [22] 8.31 µM | [23] 13.4 nM and 1.98 µM | [24] 92.3 nM and 4.26 µM
inactive: [1] | [2] | [3] | [4] | [5] | [6] | [7] | [8] | [10] | [11] | [12] | [13] | [14] | [15] | [16] | [17] | [19] | [20] | [21] | [22] | [25]
